# Source: PubChem BioAssay
# A selection: hits, their analogues and other compounds. The true share with any hit is near 12%.
# BAZ2B block: inhibitors of human BAZ2B bromodomain; Q9UIF8; AlphaScreen BAZ2B-H3K14Ac peptide displacement; Potency, µM (highest dose often 114 µM), inactives show at the highest dose activity change, negative = inhibition, actives largely listed as inhibitors; 360,000 tested, 4.4% active; AID 504333; further: potency means the concentration at half of the fitted maximal effect; on the % scale 0 is the no-effect control and ±100 the full control effect; nearly all actives have a fitted effect of over 60% in size
#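 Compounds, titrated to a top concentration of 110 uM, were incubated 30 min at room temperature with preformed BAZ2B/acetyl-K14 H3 peptide complex (50 nM each). Proximity signal was measured by AlphaScreen after 20 min with beads.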
# HP1b chromo inh: inhibitors of HP1-beta chromodomain binding to methylated histone tails; 390,000 tested, 0.56% active; AlphaScreen HP1-beta / biotin-H3K9me3 peptide binding; P83916; Potency, µM (top dose mostly 114 µM), without a hit: at the highest dose activity change, negative = inhibition, hits mostly inhibitors; AID 540317; further: potency means the concentration at half of the fitted maximal effect; nearly all actives have a fitted effect of over 70% in size
#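 HP1-beta protein (50 nM final) preincubated 30 min at room temperature with biotinylated H3(1-18)K9me3 peptide (50 nM) in PBS pH 7.4, 0.01% Tween-20, then compound added for 30 min. AlphaScreen streptavidin donor/nickel chelate acceptor beads (10 ug/mL final), 30 min dark, luminescence read.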
# G9a block: blocks human histone lysine methyltransferase G9a; AID 504332; 350,000 tested, 8.8% active; G9a H3K9 monomethylation, AlphaScreen, 2 h; Q96KQ7; Potency, µM (top dose mostly 102 µM), for the others: at the top dose activity, negative = inhibition, most hits filed as inhibitors; further: potency means the concentration at half of the fitted maximal effect; on the % scale 0 is the no-effect control and ±100 the full control effect; nearly all actives have a fitted effect of over 75% in size
#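 Step 1: enzyme (final 20 nM) with compound, 15 min RT. Step 2: substrate peptide 500 nM and SAM 20 uM, 2 h RT. Step 3: anti-H3K9me1 antibody and AlphaScreen beads, 10 min, then plate read.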
# JMJD2A Tudor: blocks the human JMJD2A Tudor domain | AlphaScreen JMJD2A-Tudor / H3K4me3 peptide binding | Potency, µM (series often up to 114 µM), without a hit: at the top dose activity change, negative = inhibition, actives largely listed as inhibitors | 390,000 tested, 4.4% active; further: potency means the concentration at half of the fitted maximal effect; on the % scale 0 is the no-effect control and ±100 the full control effect; nearly all actives have a fitted effect of over 50% in size
# PLK1 PBD block: blocks phosphopeptide binding to human PLK1 polo-box domain. P53350. Plk1 PBD binding of FITC phosphopeptide, fluorescence polarization. Potency, µM, without a hit: max response, negative = inhibition, hits mostly inhibitors. 360,000 tested, 2.8% active. AID 720504; further: potency means the concentration at half of the fitted maximal effect; series mostly up to about 57 µM; on the % scale 0 is the no-effect control and ±100 the full control effect; nearly all actives have a fitted effect of over 65% in size
# PI5P4K alpha inh: blocks human PI5P4K alpha kinase activity; P48426; PI5P4Kalpha enzyme, ADP-Glo luminescence, 60 min; active compounds read low; max response, %; 330,000 tested, 1.2% active; AID 652105; active means max response of -50% or lower; inconclusive means between -30% and -50%; inactive means -30% or higher; further: value at the top dose of about 77 µM; on the % scale 0 is the no-effect control and ±100 the full control effect
#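 Compounds were pin-transferred onto PI5P4Kalpha and substrate in HEPES pH 7.4 buffer with EGTA, CHAPS and 5% DMSO. ATP (5 microM final) started the reaction, which ran 60 minutes at room temperature before ADP-Glo detection.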
# * marks the source's active call; other numbers are inactive results; ? = inconclusive; · = no result given; [ ] = remark or other dose. Unless noted, the call rests on the fitted dose curve; in most records, active means well fitted curve in the direction sought with a large enough effect; inconclusive means small, poorly fitted or top-dose-only effect, or another doubt; inactive means no such curve, though single readings can be large; an effect the other way counts as inactive or inconclusive.
SMILES,BAZ2B block,HP1b chromo inh,G9a block,JMJD2A Tudor,PLK1 PBD block,PI5P4K alpha inh
N#Cc1ccc(Cl)cc1NC(=O)CNc1cccc(S(=O)(=O)N2CCCC2)c1,2.5%,39.5%,44.7µM*,-3.1%,-5.5%,6.9
CCNc1ccc(Br)cc(C(=O)/C=C/c2ccc(Cl)cc2)c1=O,10µM*,-34.7%,10µM*,44.7µM*,?,?
COc1ccc(Nc2nc3ccccc3nc2NS(=O)(=O)c2ccc(Cl)cc2)cc1OC,?,-3.6%,-4.6%[59 µM],-26.0%,·,·
CN(C)CCCNC(=O)C[C@H]1C[C@H](C(=O)N2CCCCC2)[C@@]2(C)c3[nH]c4cc(CCC(=O)N(C)C)ccc4c3CCN2C1=O,·,9.8%,·,-12.3%,-9.8%,6.2
NC1=NC(=O)/C(=C/c2cccc(-c3ccc(S(N)(=O)=O)cc3)c2)S1,?,11.5%,35.5µM*,-23.4%,-4.3%,?
CC(=O)/C(C#N)=C1\NC(=O)C(Cc2ccccc2Cl)S1 (stereo not drawn),?,22.4%,6.6%[59 µM],?,?,?
CCOC(=O)N/N=C(C)/C=C/c1ccco1,3.3%,42.1%,11.2µM*,-12.6%,-2.6%,0.1
O=C(O)c1cc(N=Nc2c(O)[nH]c3ccc([N+](=O)[O-])cc23)ccc1Cl,?,1.9%,-8.2%,-25.8%,-22.9%,-73.1*
CN1C(=O)/C(=C/c2ccc(OCc3ccc(F)cc3)cc2)N(C)C1=S,-4.5%,29.1%,12.7%,1.3%,-13.5%,10.1
CCOC(=O)c1csc(N/N=C2\CCc3ccccc32)n1,44.7µM*,2.3%,28.2µM*,?,-16.5%,-2.3
COc1ccc2nc(N=Nc3c(O)ccc4ccccc34)sc2c1,2.82µM*,·,3.16µM*,·,·,·
Cc1ccc(-n2c(SCC(=O)N3Cc4ccccc4CC3C(=O)O)nnc2-c2cccnc2)c(C)c1 (stereo not drawn),12.9%,56.1%,44.7µM*,-2.8%,-1.6%,-2.3
O=C(NCCCN1CCCC1)c1ccc2c(c1)N(Cc1cccc(Cl)c1)C(=O)c1ccccc1S2(=O)=O,·,·,·,·,1.4%,-17.5
N#Cc1c(NC2CCCCC2)nc(-c2ccco2)c2c1CCCC2,7.3%,29.4%,-10.6%[12.7 µM],53.2%,-19.5%,-5.2
O=C(NCCS(=O)(=O)N1CCN(c2ccc(F)cc2)CC1)C12CC3CC(CC(C3)C1)C2,8.6%,7.2%,6.9%[59 µM],-23.4%,3.3%,-2.4
Cc1ccc(CNC(=O)CN2CCCC(C)C2)cc1 (stereo not drawn),35.2%,20.3%,12.6%,-3.8%,-4.3%,0.5
Cc1ccc(S(=O)(=O)N2CCN(C(=O)COC(=O)c3ccc(Br)o3)CC2)c(C)c1,6.8%,0.8%,24.0%[2.33 µM],-22.6%,-5.6%,5.3
CCCCC(=O)NC(c1ccc(OC)cc1)c1ccc2cccnc2c1O (stereo not drawn),·,·,·,·,-1.1%,1.1
COc1cc(CNC2CCCCC2OC)cc(OC)c1 (stereo not drawn),56.2µM*,?,?,5.62µM*,-2.1%,-6.8
CC1=NN(c2ccccc2)C(=O)C1/C=C1/NC(=S)NC1=O (stereo not drawn),-29.6%,20.8%,?,-20.1%,-14.6%,?
COc1cc(C(=O)N2CCN(Cc3ccccc3C(F)(F)F)CC2)cc(OC)c1OC,31.6µM*,?,?,20µM*,-2.1%,-11.7
Cc1ccccc1-n1c(SCC(=O)c2cc(C)n(C)c2C)nnc1-c1cccnc1,?,-11.2%,?,?,-7.4%,0.5
Cc1ccccc1/C=N/N1C(=O)CSC1=S,-26.9%,-4.9%,?,?,?,-4.2
Brc1ccccc1CN1CCC(N2CCCCC2)CC1,·,11.6%,-39.5%[59 µM],-21.8%,-8.9%,·
Cc1onc(-c2ccccc2)c1C(=O)NC1CCC(C)CC1 (stereo not drawn),-4.6%,29.4%,-7.9%[59 µM],-13.3%,-8.4%,1.7
COC(=O)Nc1ccc(S(=O)(=O)N2CCN(c3ccc(F)cc3)CC2)cc1,10.6%,17.6%,7.7%[12.7 µM],-22.1%[57.1 µM],-4.0%,0.1
O=C(NCC(c1ccc(F)cc1)N1CCOCC1)c1ccc(Br)o1 (stereo not drawn),?,20.5%,50.1µM*,-19.8%,-13.2%,·
COCCCN1C(=O)C(=O)/C(=C(/O)c2ccc(S(=O)(=O)N3CCCCC3)cc2)C1c1ccc(O)c(OC)c1 (stereo not drawn),?,18.1%,?,-22.8%,-13.5%,0.2
